# Measured values from PMC4336329 (PLoS ONE, 2015).
# About 14,000 (4.5%) of roughly 310,000 compounds showed an effect of 50% or more. Effects have a minus sign here. For the sample, strong results were picked, then their nearest neighbours and some compounds at random.
# Target: human ether-à-go-go-related gene (hERG) potassium channel (human, UniProt Q12809)
# Assay: primary screen, population patch clamp on CHO cells stably expressing hERG; higher = less effect of the substance
# 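Further: peak tail current of the secondary pulse compared with the same well before compound.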
# Chain of human ether-à-go-go-related gene (hERG) potassium channel (Q12809 whole entry, looked up): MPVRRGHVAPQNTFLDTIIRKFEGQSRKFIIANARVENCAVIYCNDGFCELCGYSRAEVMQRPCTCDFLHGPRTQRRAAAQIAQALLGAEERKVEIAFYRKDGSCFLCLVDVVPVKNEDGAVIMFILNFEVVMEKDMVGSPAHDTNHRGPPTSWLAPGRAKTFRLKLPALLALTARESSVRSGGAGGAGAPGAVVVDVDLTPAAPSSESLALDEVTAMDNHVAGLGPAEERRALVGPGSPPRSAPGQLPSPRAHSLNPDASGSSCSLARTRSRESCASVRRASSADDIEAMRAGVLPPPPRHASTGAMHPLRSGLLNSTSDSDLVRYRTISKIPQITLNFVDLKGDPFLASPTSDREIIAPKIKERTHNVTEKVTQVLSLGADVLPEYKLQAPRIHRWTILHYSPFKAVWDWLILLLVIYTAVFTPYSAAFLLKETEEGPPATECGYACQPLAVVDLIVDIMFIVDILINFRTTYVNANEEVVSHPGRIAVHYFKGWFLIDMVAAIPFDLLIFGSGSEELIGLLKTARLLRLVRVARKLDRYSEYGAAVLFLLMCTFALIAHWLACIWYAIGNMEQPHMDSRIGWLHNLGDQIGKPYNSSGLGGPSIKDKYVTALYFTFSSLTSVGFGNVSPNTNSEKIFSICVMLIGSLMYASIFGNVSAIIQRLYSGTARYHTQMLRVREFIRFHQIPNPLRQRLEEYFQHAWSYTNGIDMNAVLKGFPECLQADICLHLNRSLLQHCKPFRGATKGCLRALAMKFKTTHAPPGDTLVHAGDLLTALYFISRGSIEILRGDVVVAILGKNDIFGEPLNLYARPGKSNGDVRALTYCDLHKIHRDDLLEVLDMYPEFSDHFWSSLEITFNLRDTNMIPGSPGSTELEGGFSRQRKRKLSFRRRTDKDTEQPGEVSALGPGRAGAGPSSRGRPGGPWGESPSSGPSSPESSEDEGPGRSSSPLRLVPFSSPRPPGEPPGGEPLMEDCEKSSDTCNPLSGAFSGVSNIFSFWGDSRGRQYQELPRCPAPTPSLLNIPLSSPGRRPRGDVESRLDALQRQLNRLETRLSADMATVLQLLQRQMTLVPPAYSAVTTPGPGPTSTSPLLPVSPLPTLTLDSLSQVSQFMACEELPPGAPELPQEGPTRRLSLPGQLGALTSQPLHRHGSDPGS
row,Structure (SMILES),"hERG current change (%, negative = inhibition) at 10uM"
1,CCOC(=O)C1CCN(C2CCN(C(=O)c3oc4c(C)c(C)ccc4c3C)CC2)CC1,-69.3%
2,Br.N=c1n(CC(=O)c2cccs2)c2ccccc2n1Cc1ccccc1,-48%
3,N/C(=N\[N+](=O)[O-])N1CCN(C(=O)OC2CCCC2)CC1,19.4%
4,CCNC(=S)N1CCN(c2nc(CC)nc3sc4c(c23)CCCC4)CC1,-15.4%
5,O=C(NCc1ccco1)c1cc(-c2cccnc2)nc2ccc(Cl)cc12,-36.3%
6,O=c1c2c(ncn2C2CCCC2)n(Cc2ccccc2)c(=O)n1CCOc1ccccc1,-8.64%
7,Cc1cccc(NC(=O)CCc2ccc(S(=O)(=O)NC3CCCCC3)cc2)c1,14.4%
8,O=C(NC1CCCN(Cc2ccc(Cl)cc2)C1)c1c(F)ccc(F)c1F (centres unmarked),-75.3%
9,O=[N+]([O-])c1ccc(NC(=S)N2CCN(c3ccccc3)CC2)cc1,-11.4%
10,CCOCCCNCc1cc(Cl)ccc1OCC.Cl,-11.8%
11,O=C(CO/N=C/c1ccc(OC(F)F)cc1)NC1CCCCC1,-8.59%
12,COc1ccccc1/C=C1\SC(=S)N(CCC(=O)NCCCn2ccnc2)C1=O,-44.7%
13,O=[N+]([O-])c1nn(-c2ccccc2)n(O)c1=NC1CCN(Cc2ccccc2)CC1,-58.1%
14,Cc1nc([N+](=O)[O-])c(SCC(O)CCl)n1Cc1ccc(Cl)cc1 (centres unmarked),-59.9%
15,Cc1cccc(C)c1NC(=S)N(CCCN1CCCCC1)Cc1ccco1,-25.7%
16,Cc1cc(C)c(S(=O)(=O)Nc2ncn[nH]2)cc1C,42.8%
17,Cc1ccc2oc(=O)c3cc(C(=O)NCCCN4CCN(C)CC4)sc3c2c1,-5.62%
18,CC1(c2ccccc2)NC(=O)N(CC(=O)Nc2cc3c(cc2Br)OCCO3)C1=O (centres unmarked),-8.6%
19,O=C(Nc1ccc(OC(F)F)c(Cl)c1)[C@@H]1CCCN1C(=O)c1cccs1,-74.3%

row,Structure (SMILES),"hERG current change (%, negative = inhibition) at 10uM"
1,Cc1ccc2cc3cc(C(=O)NCCCN4CCCC4=O)oc3nc2c1,2.4%
2,Cc1nnc(NC(=O)c2ccccc2Br)s1,-1.65%
3,CC(CNC(=O)c1ccccc1[N+](=O)[O-])NC(=O)c1ccccc1[N+](=O)[O-] (centres unmarked),1.57%
4,O=C(c1ccccc1)N1CCN(c2ccc([N+](=O)[O-])cc2-n2cccc2)CC1,-54.5%
5,COc1cc(NC(=O)c2cccc(Br)c2)nc(OC)n1,3.34%
6,COc1ccc(NC(=O)N(Cc2cc3cc(OC)ccc3[nH]c2=O)CC2CCCO2)cc1 (centres unmarked),-31.6%
7,O=S(=O)(CCN1CCOCC1)c1ccccc1,8.81%
8,COCC(C)N1CCC(Oc2ccc(C(=O)N3CCCC3)cc2)CC1 (centres unmarked),5.11%
9,O=C(c1cccc(-n2cccc2)c1)N1CCN(S(=O)(=O)c2ccc(F)cc2)CC1,-34.7%
10,COc1ccccc1NC(=O)CN(Cc1ccco1)C(=O)c1ccc(-n2nc(C)cc2C)cc1,-51.2%
11,Cc1cn2nc(N)c3ccccc3c2n1,-9.19%
12,COC(=O)CN1C(=O)C2(OCCCO2)c2ccccc21,-7.31%
13,Cl.O=C(c1ccco1)N1CCN(C(c2ccccc2Cl)c2nnnn2CC2CCCO2)CC1 (centres unmarked),-12.3%
14,O=C(NCCc1ccc(C(F)(F)F)cc1)C1CCC(=O)N(CCCN2CCCC2=O)C1 (centres unmarked),13.1%
15,CCN(C(=O)COc1ccccc1)c1nnc(-c2cccnc2)s1,8.69%
16,O=C(Nc1ccc(C(=O)O)cc1)/C(=C\c1ccco1)NC(=O)c1ccccc1,21.2%
17,CCCCN(C)CCCNC(=O)C1CCC(CNS(=O)(=O)c2c(C)cc(C)cc2C)CC1 (centres unmarked),-77.3%
18,CC(C(=O)NCc1cccnc1)N1C(=O)c2ccccc2C1=O (centres unmarked),17.4%
19,CCCCCCSc1ccc([C@@H]2[C@H]3C(=O)N(CC)C(=O)[C@H]3[C@]3(C(=O)OC)CCCN23)cc1.O=C(O)C(F)(F)F,-7.59%

row,Structure (SMILES),"hERG current change (%, negative = inhibition) at 10uM"
1,CCOC(=O)C1(Cc2ccccc2)CCCN(CCO)C1 (centres unmarked),6.18%
2,Cc1ccc(C2(c3ccccc3)NC(=O)N(CC(=O)NC3CCS(=O)(=O)C3)C2=O)cc1C (centres unmarked),-9.17%
3,COc1ccccc1/C=C/CN1CCCCC1,-2.31%
4,CCn1c(SCC(=O)N/N=C/c2ccccc2OCC(=O)O)nnc1-c1ccc(C)cc1,3.57%
5,CC(=O)c1sc2nc(-c3ccco3)ccc2c1N,0.505%
6,O=C(C1CC(=O)N(c2ccc(F)cc2)C1)N1CCC(c2nc3ccccc3[nH]2)CC1 (centres unmarked),-63.8%
7,CCn1cc(CN2CCC(C(=O)Nc3ccc(Oc4cccnc4)cc3)CC2)cn1,-19%
8,COc1ccc(NC(=S)NCc2cccnc2)cc1OC,5.8%
9,CCC1CCCCN1CCCNC(=O)Cn1ncn2nc(-c3ccc(OC)cc3)cc2c1=O (centres unmarked),-42.1%
10,O=C(CCSCCc1ccccn1)Nc1nccs1,30.1%
11,CC(=O)CCC(=O)N1CCC(n2nccc2NC(=O)c2ccccc2C)CC1,9.06%
12,CCOc1ccc(OCC)c(S(=O)(=O)N2CCCCC2)c1,-12.2%
13,COCCNCCCOc1ccc(C(C)(C)c2ccccc2)cc1.O=C(O)C(=O)O,-29.3%
14,OCCC1CN(Cc2nc3ccccc3s2)CCN1C1CCCC1 (centres unmarked),-48.9%
15,Cn1cc(C(=O)c2ccc(Cl)cc2Cl)cc1C(=O)N/N=C(\N)COc1cccc(C(F)(F)F)c1,-4.61%
16,O=C(C1CCCN(S(=O)(=O)c2ccc(F)cc2)C1)N1CCCC1 (centres unmarked),5.78%
17,O=C(O)Cc1sc(Nc2ccc(F)cc2)nc1-c1cccs1,15.3%
18,O=C(/C=C/c1ccccc1[N+](=O)[O-])NNC(=O)c1ccncc1,-7.86%
